# Laboratory results as given in the supplement of paper PMC8728848.
# The entries come from a sample that favours the strongest signals as a whole.
# B1: TIM1 (protein)
# chain: ADGIQSVKVGGEAGPSVTLPCHYSGAVTSMCWNRGSCSLFTCQNGIVWTNGTHVTYRKDTRYKLLGDLSRRDVSLTIENTAVSDSGVYCCRVEHRGWFNDMKITVSLEIVPPHHHHHH
# Assays:
# Experiment in all cases: glycan array binding signal (z-score within array); higher = stronger binding
# Conditions in all cases: glycan notation: IUPAC condensed, linker removed
# GalNAc(b1-3)GlcNAc = biological target: GalNAc(b1-3)GlcNAc
# Procedure, shortened: (§1)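 Arrays were curated from the Consortium for Functional Glycomics database, 3228 in total, and kept only where the protein sequence was available. Binding is expressed as a within-array Z-score. This score was averaged across arrays of the same protein sequence at different concentrations or buffers and across linkers, and negative values can be read as non-binding.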
# GalNAc6S(b1-4)GlcNAc = biological target: GalNAc6S(b1-4)GlcNAc
# Procedure, shortened: as §1
# Glc(a1-6)Glc(a1-6)Glc = biological target: Glc(a1-6)Glc(a1-6)Glc
# Procedure, shortened: as §1
# [1] = biological target: GlcNAc(a1-4)Gal(b1-4)GalNAc
# Procedure, shortened: as §1
# [2] = biological target: GlcNAc(a1-4)Gal(b1-4)GlcNAc(b1-3)Gal(b1-4)GlcNAc
# Procedure, shortened: as §1
# [3] = biological target: GlcNAc(a1-4)Gal(b1-4)GlcNAc(b1-3)Gal(b1-4)[Fuc(a1-3)]GlcNAc(b1-3)Gal(b1-4)[Fuc(a1-3)]GlcNAc
# Procedure, shortened: as §1
# [4] = biological target: GlcNAc(b1-3)Gal(b1-4)GlcNAc(b1-2)[GlcNAc(b1-3)Gal(b1-4)GlcNAc(b1-6)]Man(a1-6)[GlcNAc(b1-3)Gal(b1-4)GlcNAc(b1-2)Man(a1-3)]Man(b1-4)GlcNAc(b1-4)GlcNAc
# Procedure, shortened: as §1
# [5] = biological target: GlcNAc(b1-3)Gal(b1-4)GlcNAc(b1-3)Gal(b1-4)GlcNAc(b1-2)Man(a1-3)[GlcNAc(b1-3)Gal(b1-4)GlcNAc(b1-3)Gal(b1-4)GlcNAc(b1-2)Man(a1-6)]Man(b1-4)GlcNAc(b1-4)GlcNAc
# Procedure, shortened: as §1
# [6] = biological target: GlcNAc(b1-3)Gal(b1-4)GlcNAc(b1-3)Gal(b1-4)GlcNAc(b1-2)[GlcNAc(b1-3)Gal(b1-4)GlcNAc(b1-3)Gal(b1-4)GlcNAc(b1-6)]Man(a1-6)[GlcNAc(b1-3)Gal(b1-4)GlcNAc(b1-3)Gal(b1-4)GlcNAc(b1-2)Man(a1-3)]Man(b1-4)GlcNAc(b1-4)[Fuc(a1-6)]GlcNAc
# Procedure, shortened: as §1
# [7] = biological target: GlcNAc(b1-3)Gal(b1-4)GlcNAc(b1-3)Gal(b1-4)GlcNAc(b1-3)Gal(b1-4)GlcNAc(b1-2)[GlcNAc(b1-3)Gal(b1-4)GlcNAc(b1-3)Gal(b1-4)GlcNAc(b1-3)Gal(b1-4)GlcNAc(b1-6)]Man(a1-6)[GlcNAc(b1-3)Gal(b1-4)GlcNAc(b1-3)Gal(b1-4)GlcNAc(b1-3)Gal(b1-4)GlcNAc(b1-2)Man(a1-3)]Man(b1-4)GlcNAc(b1-4)[Fuc(a1-6)]GlcNAc
# Procedure, shortened: as §1
# [8] = biological target: GlcNAc6S(b1-3)Gal(b1-4)GlcNAc
# Procedure, shortened: as §1
# Kdn(a2-3)Gal(b1-3)GalNAc = biological target: Kdn(a2-3)Gal(b1-3)GalNAc
# Procedure, shortened: as §1
# [9] = biological target: Man(a1-2)Man(a1-3)[Man(a1-2)Man(a1-6)]Man
# Procedure, shortened: as §1
# Neu5Ac(a2-3)Gal(b1-4)Glc = biological target: Neu5Ac(a2-3)Gal(b1-4)Glc
# Procedure, shortened: as §1
# [10] = biological target: Neu5Ac(a2-3)Gal(b1-4)GlcNAc(b1-2)Man(a1-3)[Neu5Ac(a2-3)Gal(b1-4)GlcNAc(b1-2)Man(a1-6)]Man(b1-4)GlcNAc(b1-4)[Fuc(a1-6)]GlcNAc
# Procedure, shortened: as §1
# [11] = biological target: Neu5Ac(a2-3)Gal(b1-4)GlcNAc(b1-2)[Neu5Ac(a2-3)Gal(b1-4)GlcNAc(b1-4)]Man(a1-3)[GlcNAc(b1-4)][Neu5Ac(a2-3)Gal(b1-4)GlcNAc(b1-2)[Neu5Ac(a2-3)Gal(b1-4)GlcNAc(b1-6)]Man(a1-6)]Man(b1-4)GlcNAc(b1-4)GlcNAc
# Procedure, shortened: as §1
# [12] = biological target: Neu5Ac(a2-3)Gal(b1-4)GlcNAc(b1-3)Gal(b1-4)GlcNAc(b1-3)Gal(b1-4)GlcNAc(b1-2)Man(a1-3)[Neu5Ac(a2-3)Gal(b1-4)GlcNAc(b1-3)Gal(b1-4)GlcNAc(b1-3)Gal(b1-4)GlcNAc(b1-2)Man(a1-6)]GalNAc
# Procedure, shortened: as §1
# [13] = biological target: Neu5Ac(a2-3)Gal(b1-4)GlcNAc(b1-6)GalNAc
# Procedure, shortened: as §1
# [14] = biological target: Neu5Ac(a2-3)Gal(b1-4)GlcNAc6S
# Procedure, shortened: as §1
# [15] = biological target: Neu5Ac(a2-3)Gal(b1-4)[Fuc(a1-3)]GlcNAc(b1-2)Man
# Procedure, shortened: as §1
# [16] = biological target: Neu5Ac(a2-6)Gal(b1-4)GlcNAc(b1-3)Gal(b1-4)GlcNAc(b1-2)Man(a1-3)[Neu5Ac(a2-6)Gal(b1-4)GlcNAc(b1-3)Gal(b1-4)GlcNAc(b1-2)Man(a1-6)]GalNAc
# Procedure, shortened: as §1
# [17] = biological target: Neu5Ac(a2-6)Gal(b1-4)GlcNAc(b1-3)Gal(b1-4)GlcNAc(b1-3)Gal(b1-4)GlcNAc(b1-2)Man(a1-3)[Neu5Ac(a2-6)Gal(b1-4)GlcNAc(b1-3)Gal(b1-4)GlcNAc(b1-3)Gal(b1-4)GlcNAc(b1-2)Man(a1-6)]GalNAc
# Procedure, shortened: as §1
# [18] = biological target: Neu5Ac(a2-6)Gal(b1-4)GlcNAc(b1-6)[Gal(b1-3)]GalNAc
# Procedure, shortened: as §1
# [19] = biological target: Neu5Ac(a2-8)Neu5Ac(a2-3)[GalNAc(b1-4)]Gal(b1-4)Glc
# Procedure, shortened: as §1
# [20] = biological target: Neu5Ac(a2-8)Neu5Ac(a2-8)Neu5Ac(a2-3)Gal(b1-4)Glc
# Procedure, shortened: as §1
# [21] = biological target: Neu5Gc(a2-8)Neu5Ac(a2-3)Gal(b1-4)GlcNAc
# Procedure, shortened: as §1
binder,measurement,setting,value
B1,glycan array binding signal (z-score),GalNAc(b1-3)GlcNAc,-0.188
same,glycan array binding signal (z-score),GalNAc6S(b1-4)GlcNAc,-0.269
same,glycan array binding signal (z-score),Glc(a1-6)Glc(a1-6)Glc,-0.212
same,glycan array binding signal (z-score),[1],0.413
same,glycan array binding signal (z-score),[2],-0.125
same,glycan array binding signal (z-score),[3],2.32
same,glycan array binding signal (z-score),[4],1.97
same,glycan array binding signal (z-score),[5],5.59
same,glycan array binding signal (z-score),[6],1.97
same,glycan array binding signal (z-score),[7],1.02
same,glycan array binding signal (z-score),[8],-0.142
same,glycan array binding signal (z-score),Kdn(a2-3)Gal(b1-3)GalNAc,0.111
same,glycan array binding signal (z-score),[9],-0.292
same,glycan array binding signal (z-score),Neu5Ac(a2-3)Gal(b1-4)Glc,0.916
same,glycan array binding signal (z-score),[10],-0.132
same,glycan array binding signal (z-score),[11],-0.288
same,glycan array binding signal (z-score),[12],4.84
same,glycan array binding signal (z-score),[13],-0.189
same,glycan array binding signal (z-score),[14],-0.181
same,glycan array binding signal (z-score),[15],-0.204
same,glycan array binding signal (z-score),[16],1.3
same,glycan array binding signal (z-score),[17],5.74
same,glycan array binding signal (z-score),[18],-0.075
same,glycan array binding signal (z-score),[19],-0.183
same,glycan array binding signal (z-score),[20],-0.195
same,glycan array binding signal (z-score),[21],-0.137
